In PubChem BioAssay:
Several values for one entry are separate records, joined by “and”; a condition that tells them apart may be missing. Equal entries are not always repeated. A number with no mark means an inactive call. No rule for the calls is given here.

System: Botulinum neurotoxin type F light chain protease (Clostridium botulinum)
Assay: Botulinum neurotoxin type F light chain protease inhibition, multiplex microsphere flow cytometry, validation set (AID 588459)
Conditions: multiplex microsphere protease substrate cleavage assay, at 10 µM, active compounds read high

| SMILES | inhibition [%] |
| --- | --- |
| O=c1c(-c2ccc3c(c2)OCCO3)coc2cc(OC3OC(CO)C(O)C(O)C3O)ccc12 (stereo not drawn) | 0.2 |
| CCOC(=O)C(Cc1cc(C(C)=O)ccc1OC(C)C)C(=O)OCC | 0.4 |
| CN1CCN(C2=Nc3cc(Cl)ccc3Nc3ccccc32)CC1 | -0.2 |
| NC(=O)c1cnccn1 | 0.4 |
| Cc1ccc2[nH]c3c(=O)n(CCc4cnc[nH]4)cnc3c2c1 | -6.6 |
| O=C1OC(c2ccccc2)=C/C1=C/c1cccs1 | 6.4 |
| CCN(CC)CC#CCOC(=O)C(O)(c1ccccc1)C1CCCCC1 (stereo not drawn) | -1.7 |
| CC(C)(CO)CNC(=O)CC1C(=O)NCCN1CC(c1ccccc1)c1ccccc1 (stereo not drawn) | 0.8 |
| NC(N)=NC(=O)c1nc(Cl)c(N)nc1N | -3.3 |
| NS(=O)(=O)c1cc2c(cc1Cl)NCNS2(=O)=O | -3.8 |
| Cc1c(OCC(=O)NC(Cc2c[nH]c3ccc(O)cc23)C(=O)O)ccc2c3c(c(=O)oc12)CCC3 (stereo not drawn) | 3.2 |
| Nc1cccc2c1nnn2C1OC(CO)C(O)C(O)C1O (stereo not drawn) | 0.7 |
| CCCN(CCC)C(=O)C(CCC(=O)O)NC(=O)c1ccccc1 (stereo not drawn) | 0.5 |
| CC1=C(C)C(=O)C(CCCCC#CCCCC#CCO)=C(C)C1=O | -2.1 |
| CCSC(=O)CCCCCCCCCCCO | 2.8 |
| O=C(O)/C=C/c1cccc(OCc2ccccc2)c1 | -2.1 |
| CC(=O)Oc1ccc2occ(/C=N/c3cc(=O)[nH]c(=S)[nH]3)c(=O)c2c1 | 2 |
| O=C(Nc1ccc(N2CCOCC2)cc1)c1ccc(-c2ccccc2[N+](=O)[O-])o1 | -2.6 |
| CCOCCCNCc1cn(-c2ccc(F)cc2F)nc1-c1ccccc1C | -0.4 |
| CN1[C@@H]2CC(OC(=O)[C@H](CO)c3ccccc3)C[C@H]1[C@@H]1O[C@@H]12 (stereo partly drawn) | -2.9 |

| SMILES | inhibition [%] |
| --- | --- |
| Cc1ccc(CSCC(=O)NCCCN2CCOCC2)cc1 | 1.4 |
| CC(C)C12CN3CC(C(C)C)(CN(C1)C3c1ccccc1O)C2=O (stereo not drawn) | 4.7 |
| CCOC(=O)N1CCN(Cc2nc(Cc3cccc(F)c3)no2)CC1 | 1.3 |
| NC(N)=N/N=C/c1c(Cl)cccc1Cl | -0.2 |
| CNCCC(Oc1ccc(C(F)(F)F)cc1)c1ccccc1 (stereo not drawn) | -3.3 |
| CC(=O)Nc1c(I)c(NC(C)=O)c(I)c(C(=O)O)c1I | -0.5 |
| Cc1occc(=O)c1O | 2.1 |
| Cc1cccc(Nc2ccccc2C(=O)O)c1C | -3.6 |
| CC(CN1c2ccccc2Sc2ccccc21)N(C)C (stereo not drawn) | -0.2 |
| Cc1ccc(S(=O)(=O)N[C@@H](Cc2ccccc2)C(=O)CCl)cc1 | -3.3 |
| CCc1cc(-c2[nH]ncc2-c2ccc3c(c2)OCO3)c(O)cc1O | -0.4 |
| C#C[C@]1(O)CC[C@H]2[C@@H]3CCC4=CC(=O)CC[C@@H]4[C@H]3CC[C@@]21CC | -0.6 |
| NS(=O)(=O)c1cc2c(cc1Cl)NC(CSCc1ccccc1)=NS2(=O)=O | -4.8 |
| OC(CCN1CCCCC1)(c1ccccc1)C1CCCCC1 (stereo not drawn) | 3.1 |
| O=C(Nc1ncc2c(n1)CC(c1ccco1)CC2=O)c1ccco1 (stereo not drawn) | -2.6 |
| CCC1(c2ccccc2)C(=O)NCNC1=O | 0 |
| CNC[C@H](O)c1cccc(O)c1 | 1.5 |
| CC(=O)[C@@]1(O)CC[C@H]2[C@@H]3CCC4=CC(=O)CC[C@]4(C)[C@H]3CC[C@@]21C | 11.2 |
| NC(N)=NC(N)=NCCc1ccccc1 | -1 |

Target: Botulinum neurotoxin type A (Clostridium botulinum) (UniProt P0DPI0)
Assay: BoNT/A light chain protease inhibitors, biochemical, multiplex microsphere flow cytometry, validation set (AID 588460)
Conditions: at 10 µM, active compounds read high

Sequence of Botulinum neurotoxin type A (Clostridium botulinum) (P0DPI0 whole entry, looked up): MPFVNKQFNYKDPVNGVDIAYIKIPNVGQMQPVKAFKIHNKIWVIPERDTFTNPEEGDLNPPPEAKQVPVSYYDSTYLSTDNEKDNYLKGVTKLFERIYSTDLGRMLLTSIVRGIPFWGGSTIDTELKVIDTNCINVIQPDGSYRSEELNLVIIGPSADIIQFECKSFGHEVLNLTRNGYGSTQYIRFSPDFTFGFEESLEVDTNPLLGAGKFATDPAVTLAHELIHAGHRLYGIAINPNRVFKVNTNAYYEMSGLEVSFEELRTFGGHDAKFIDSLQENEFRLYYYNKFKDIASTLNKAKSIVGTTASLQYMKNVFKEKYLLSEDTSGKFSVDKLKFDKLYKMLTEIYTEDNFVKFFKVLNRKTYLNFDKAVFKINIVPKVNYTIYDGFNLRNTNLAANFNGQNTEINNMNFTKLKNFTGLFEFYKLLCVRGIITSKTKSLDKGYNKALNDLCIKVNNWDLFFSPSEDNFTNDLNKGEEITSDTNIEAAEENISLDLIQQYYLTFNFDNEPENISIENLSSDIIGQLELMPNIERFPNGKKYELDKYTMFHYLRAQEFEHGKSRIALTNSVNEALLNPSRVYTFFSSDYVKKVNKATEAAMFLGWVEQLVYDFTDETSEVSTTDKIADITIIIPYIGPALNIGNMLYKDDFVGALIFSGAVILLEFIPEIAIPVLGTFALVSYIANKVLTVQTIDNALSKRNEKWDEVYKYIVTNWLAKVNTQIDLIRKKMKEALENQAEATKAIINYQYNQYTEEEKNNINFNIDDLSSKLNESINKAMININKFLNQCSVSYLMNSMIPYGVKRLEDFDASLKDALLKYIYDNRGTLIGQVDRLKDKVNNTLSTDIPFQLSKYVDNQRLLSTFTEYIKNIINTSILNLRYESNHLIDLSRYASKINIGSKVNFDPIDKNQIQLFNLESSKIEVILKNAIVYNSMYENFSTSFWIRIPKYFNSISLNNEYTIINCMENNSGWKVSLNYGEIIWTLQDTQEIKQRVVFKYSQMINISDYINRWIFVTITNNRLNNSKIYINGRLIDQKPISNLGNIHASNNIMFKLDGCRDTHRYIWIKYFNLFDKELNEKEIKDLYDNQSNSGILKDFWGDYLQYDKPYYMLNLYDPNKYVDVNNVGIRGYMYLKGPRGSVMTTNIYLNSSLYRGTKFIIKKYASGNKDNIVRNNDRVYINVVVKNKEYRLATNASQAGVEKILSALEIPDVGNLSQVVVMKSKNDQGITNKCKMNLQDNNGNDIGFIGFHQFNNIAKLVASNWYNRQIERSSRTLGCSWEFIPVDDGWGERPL

| SMILES | inhibition |
| --- | --- |
| O=c1c(-c2ccc3c(c2)OCCO3)coc2cc(OC3OC(CO)C(O)C(O)C3O)ccc12 (stereo not drawn) | 0.1% |
| CCOC(=O)C(Cc1cc(C(C)=O)ccc1OC(C)C)C(=O)OCC | -0.1% |
| CN1CCN(C2=Nc3cc(Cl)ccc3Nc3ccccc32)CC1 | -0.4% |
| NC(=O)c1cnccn1 | 0.7% |
| Cc1ccc2[nH]c3c(=O)n(CCc4cnc[nH]4)cnc3c2c1 | -0.7% |
| O=C1OC(c2ccccc2)=C/C1=C/c1cccs1 | 1.5% |
| CCN(CC)CC#CCOC(=O)C(O)(c1ccccc1)C1CCCCC1 (stereo not drawn) | 0.6% |
| CC(C)(CO)CNC(=O)CC1C(=O)NCCN1CC(c1ccccc1)c1ccccc1 (stereo not drawn) | -0.4% |
| NC(N)=NC(=O)c1nc(Cl)c(N)nc1N | -0.3% |
| NS(=O)(=O)c1cc2c(cc1Cl)NCNS2(=O)=O | -2.4% |
| Cc1c(OCC(=O)NC(Cc2c[nH]c3ccc(O)cc23)C(=O)O)ccc2c3c(c(=O)oc12)CCC3 (stereo not drawn) | -1.1% |
| Nc1cccc2c1nnn2C1OC(CO)C(O)C(O)C1O (stereo not drawn) | 0.1% |
| CCCN(CCC)C(=O)C(CCC(=O)O)NC(=O)c1ccccc1 (stereo not drawn) | -0.3% |
| CC1=C(C)C(=O)C(CCCCC#CCCCC#CCO)=C(C)C1=O | 0.4% |
| CCSC(=O)CCCCCCCCCCCO | 1.5% |
| O=C(O)/C=C/c1cccc(OCc2ccccc2)c1 | -0.9% |
| CC(=O)Oc1ccc2occ(/C=N/c3cc(=O)[nH]c(=S)[nH]3)c(=O)c2c1 | 0.7% |
| O=C(Nc1ccc(N2CCOCC2)cc1)c1ccc(-c2ccccc2[N+](=O)[O-])o1 | -0.9% |
| CCOCCCNCc1cn(-c2ccc(F)cc2F)nc1-c1ccccc1C | -1.9% |
| CN1[C@@H]2CC(OC(=O)[C@H](CO)c3ccccc3)C[C@H]1[C@@H]1O[C@@H]12 (stereo partly drawn) | -2.7% and -1% |

| SMILES | inhibition |
| --- | --- |
| Cc1ccc(CSCC(=O)NCCCN2CCOCC2)cc1 | -1.7% |
| CC(C)C12CN3CC(C(C)C)(CN(C1)C3c1ccccc1O)C2=O (stereo not drawn) | 1.2% |
| CCOC(=O)N1CCN(Cc2nc(Cc3cccc(F)c3)no2)CC1 | 0% |
| NC(N)=N/N=C/c1c(Cl)cccc1Cl | 0.6% |
| CNCCC(Oc1ccc(C(F)(F)F)cc1)c1ccccc1 (stereo not drawn) | 0.6% |
| CC(=O)Nc1c(I)c(NC(C)=O)c(I)c(C(=O)O)c1I | -1.9% |
| Cc1occc(=O)c1O | 0.8% |
| Cc1cccc(Nc2ccccc2C(=O)O)c1C | -1.1% |
| CC(CN1c2ccccc2Sc2ccccc21)N(C)C (stereo not drawn) | -1.5% |
| Cc1ccc(S(=O)(=O)N[C@@H](Cc2ccccc2)C(=O)CCl)cc1 | 1.2% |
| CCc1cc(-c2[nH]ncc2-c2ccc3c(c2)OCO3)c(O)cc1O | -0.4% |
| C#C[C@]1(O)CC[C@H]2[C@@H]3CCC4=CC(=O)CC[C@@H]4[C@H]3CC[C@@]21CC | -1.3% |
| NS(=O)(=O)c1cc2c(cc1Cl)NC(CSCc1ccccc1)=NS2(=O)=O | 0% |
| OC(CCN1CCCCC1)(c1ccccc1)C1CCCCC1 (stereo not drawn) | 1% |
| O=C(Nc1ncc2c(n1)CC(c1ccco1)CC2=O)c1ccco1 (stereo not drawn) | -3.2% |
| CCC1(c2ccccc2)C(=O)NCNC1=O | -0.9% |
| CNC[C@H](O)c1cccc(O)c1 | 2.2% |
| CC(=O)[C@@]1(O)CC[C@H]2[C@@H]3CCC4=CC(=O)CC[C@]4(C)[C@H]3CC[C@@]21C | 0.4% |
| NC(N)=NC(N)=NCCc1ccccc1 | -0.8% |
